# Data as given in PubChem BioAssay (NCATS).
# Values without a mark were called inactive. Records with an inconclusive call do not appear. A call without a number means that no potency is given here. Calls of active or inactive are those of the source. Unless noted, calls follow the shape of the dose curve; as a rule, active = well fitted curve in the direction sought with a large enough effect; inconclusive = small, poorly fitted or top-dose-only effect, or another doubt; inactive = no such curve, though single readings can be large; an effect the other way counts as inactive or inconclusive.
# Columns and labels:
# [1] = AP1 Signaling Pathway (AID 357; active = well fitted curve in either direction with a large enough effect, not every such curve was filed as active;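 also: ME-180 reporter cells stimulated with EGF at its EC50 level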); conditions: ME-180 (cervical carcinoma) AP-1-bla reporter, EGF-induced, beta-lactamase ratio, 5 h; at 7.69 µM (top of the series) unless noted
# Procedure, shortened: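 Modulation of EGF-driven AP-1 transcription was assessed with a beta-lactamase reporter in ME-180 cells. Compound and EC50 EGF were co-incubated 5 hours at 37 °C before 2.5-hour CCF4 loading at room temperature and dual-emission reading.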
# [2] = molecular target: Cytochrome P450 1A2 (Homo sapiens) (UniProt P05177); assay: p450-cyp1a2 (AID 410; calls by dose curve; also: potency is read from the fitted curve at half-maximal effect)
# Procedure, shortened: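 Read-out is luminescence from luciferin produced by CYP1A2 demethylation of Luciferin-ME (100uM, at Km). Detection reagent stopped the 60 min NADPH-dependent reaction; signals were normalized to 57 uM furafylline.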
# [3] = NFAT Signaling Pathway (AID 444; active = well fitted curve in either direction with a large enough effect, not every such curve was filed as active;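 also: carbachol stimulus at about its EC50 of 1 µM final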); conditions: Jurkat NFAT-bla M1, carbachol, beta-lactamase ratio, 5 h; at 7.69 µM (top of the series) unless noted
# Procedure, shortened: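 Jurkat cells with NFAT-driven β-lactamase reporter and co-expressed M1 receptor, stimulated with carbachol (final 1 uM, ~EC50), compound titration, 5 h at 37 °C. CCF4 loaded 1 h at RT; 460/530 nm ratio gave %activity and AC50.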
# [4] = Stat Signaling Pathway (AID 446; active = well fitted curve in either direction with a large enough effect, not every such curve was filed as active;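 also: ME-180 cervical cancer cells given 40 pM IL-6 alongside compound; SIE-controlled beta-lactamase reporter measured as 460/530 nm FRET emission ratio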)
# Procedure, shortened: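 Overnight-plated ME-180 cells bearing a STAT Inducible Element beta-lactamase reporter; 5 h co-exposure to compound and 40 pM IL-6; values normalized to 300 pM IL-6 and 125 nM JAK inhibitor controls.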
# [5] = molecular target: Glucocorticoid receptor (Homo sapiens) (UniProt P04150); assay: GR-GFP Redistribution (AID 450;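 active = compounds whose dose series gives a full or clear partial fitted curve of increased nuclear translocation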; also: potency is read from the fitted curve at half-maximal effect); conditions: U2OS GR-GFP nuclear translocation, laser cytometry, 2 h
# [6] = molecular target: Glucocorticoid receptor (Homo sapiens) (UniProt P04150); assay: GR-EFC Redistribution (AID 451; calls by dose curve; also: potency is read from the fitted curve at half-maximal effect); conditions: CHO-K1 GR-EFC translocation, beta-gal luminescence, 2 h
# Procedure, shortened: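 CHO-K1 cells expressing nuclear EA and GR-ED fragments of b-gal; compounds titrated up to 46 uM final, 2 h at 37 C. GR nuclear translocation read as complemented b-gal luminescence after 1 h RT detection.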
# [7] = molecular target: Mitogen-activated protein kinase 10 (Mus musculus) (UniProt Q61831); assay: JNK3 AlphaScreen Assay (AID 530; active = well fitted curve in either direction with a large enough effect, not every such curve was filed as active;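 also: kinase came from lysate of stimulated human HepG2 cells; signal reports phosphorylation of biotinylated GST-cJun 1-79 at Ser73 with 10 µM ATP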)
# Procedure, shortened: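 HepG2 lysate (IL-1b/TNFa pre-activated) + biotin-GST-cJun 1-79 + anti-pSer73 cJun; cpd titration, 15 min RT; ATP 10 uM start; Tris pH 7.6, MgCl2, DTT, vanadate; beads in EDTA buffer; AlphaScreen.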
# [8] = molecular target: 3',5'-cyclic-AMP phosphodiesterase 4B (Homo sapiens) (UniProt Q07343); assay: qHTS Assay for Inhibitors of PDE-IV (AID 607; active = well fitted activation curve with a large enough effect in the main read-out, with a control signal flat, not every such curve was filed as active)
# Procedure, shortened: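 Live HEK293 cells with a modified cyclic nucleotide-gated (CNG) channel report intracellular cAMP via membrane-potential dye fluorescence (ex 535/em 590 nm). Endogenous PDE-IV was targeted. Compounds were tested at up to 22.9 uM final; RO 20-1724 100 uM served as control.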
# [9] = molecular target: Cytochrome P450 3A4 (Homo sapiens) (UniProt P08684); assay: qHTS Assay for Activators of Cytochrome P450 3A4 (AID 885); also: nearly all actives have a fitted effect of over 65% in size
# Procedure, shortened: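 Using 20nM recombinant human CYP3A4 in potassium phosphate (200mM), substrate Luciferin-PPXE at 25uM, luminescent luciferin detection followed a 60-min RT NADPH reaction; data scaled to 57 uM ketoconazole.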
# [10] = molecular target: Cytochrome P450 2D6 (Homo sapiens) (UniProt P10635); assay: qHTS Assay for Inhibitors and Substrates of Cytochrome P450 2D6 (AID 891); also: potency is read from the fitted curve at half-maximal effect; nearly all actives have a fitted effect of over 60% in size
# Procedure, shortened: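 Luminescent read-out of luciferin formed by 5 nM human CYP2D6 demethylating 30 uM Luciferin-ME EGE (Km level) over 60 min at room temperature after NADPH regeneration addition. Data normalized to full inhibition by 1.43 uM quinidine.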
# [11] = molecular target: Cytochrome P450 2C19 (Homo sapiens) (UniProt P33261); assay: qHTS Assay for Inhibitors and Substrates of Cytochrome P450 2C19 (AID 899); also: potency is read from the fitted curve at half-maximal effect; nearly all actives have a fitted effect of over 60% in size
# Procedure, shortened: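 Luminescent read-out of luciferin formed from Luciferin-H EGE (10uM, equal to KM). Enzyme 5nM in 50mM KPO4; compound added, 10 min at 37C, then NADPH regenerating system for 60 min at 37C. Full inhibition defined by 57uM ketoconazole.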
# [12] = molecular target: Dual specificity protein kinase CLK4 (Homo sapiens) (UniProt Q9HAZ1); assay: qHTS Assay for Inhibitors of CDC-like Kinase 4 (ADP-FP Assay) (AID 1795);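 also: recombinant human CLK4 phosphorylating RS repeat peptide at 1 µM ATP; nearly all actives have a fitted effect of over 60% in size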
# Procedure, shortened: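 Inhibition of ADP formation by 6.25 nM Clk4 is measured using 1 uM ATP and 100 uM RS repeat peptide over one hour. Produced ADP displaces a fluorescent tracer from antibody, lowering polarization.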
# [13] = molecular target: Ubiquitin carboxyl-terminal hydrolase 1 (Homo sapiens) (UniProt O94782); assay: Inhibitors of USP1/UAF1: Pilot qHTS (AID 504865);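 also: rhodamine fluorescence freed from ubiquitin-rhodamine substrate followed over time; top concentration of the series differs between compounds; nearly all actives have a fitted effect of over 35% in size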
# Procedure, shortened: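 Kinetic fluorescence assay: 1nM USP1/UAF1, 15 min compound preincubation, then 150nM Ub-Rho; 480/540 nm.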
# [14] = Viability counterscreen for antagonist of constitutive androstane receptor (CAR) against the NCATS DSHEA and TCM libraries (AID 1794837);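 also: compound exposure lasted 24 h before viability reading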
# Procedure, shortened: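 Fluorescence from CellTiter-Fluor reports live-cell protease activity in HepG2-CYP2B6-hCAR cells treated for 24 h with substances alongside 48 uM CITCO.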
# [15] = Viability counterscreen for agonist of constitutive androstane receptor (CAR) against the NCATS DSHEA and TCM libraries (AID 1794838)
# Procedure, shortened: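 In agonist mode, PK11195 is added at 0.75 uM final to HepG2-CYP2B6-hCAR cells dosed with test substances. Cultures incubate 24 h at 37C before a protease-based fluorogenic viability readout.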
# [16] = molecular target: Nuclear receptor subfamily 1 group I member 3 (Homo sapiens) (UniProt Q14994); assay: Primary qHTS for agonist of constitutive androstane receptor (CAR) against the NCATS DSHEA and TCM libraries (AID 1794839);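 also: HepG2 cells expressing human CAR with a CYP2B6 reporter plus PK11195 antagonist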
# Procedure, shortened: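 Cells stably carrying hCAR and a CYP2B6 reporter (HepG2 background) are seeded and allowed 5 h to adhere. Substances at multiple concentrations are added alongside 0.75 µM PK11195, and luciferase signal is measured after 24 h.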
# [17] = HepG2 viability counterscreen (readout 2: ATP content) against the NCATS DSHEA and TCM libraries (AID 1794840);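 also: HepG2 cells exposed to substances for about 24 h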
# Procedure, shortened: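 Cytotoxicity was assessed in HepG2 cells plated at 1,000 cells/well and exposed for about 24 hours to a concentration series. Protease activity and ATP content were measured sequentially in each well.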
# [18] = molecular target: Cytochrome P450 2D6 (Homo sapiens) (UniProt P10635); assay: qHTS for inhibitors of CYP2D6 against the NCATS DSHEA and TCM libraries (AID 1919972)
# Procedure, shortened: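 qHTS, concentration–response format with most substances from 19.5 nM. CYP2D6 + pro-luciferin substrate, 15 min with compound, then 1x NADPH regen, 30–45 min RT dark. Glo detection 30 min, luminescence. Quinidine control.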
# [19] = KB-3-1 P-gp reporter qHTS against the NCATS DSHEA and TCM libraries (AID 1919975)
# Procedure, shortened: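 72 h exposure of KB-3-1 cells (DMEM, 10% FBS) to DSHEA/TCM samples, concentration-response; cell viability measured as CellTiter-Glo luminescence after 30 min at room temperature.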
# [20] = qHTS Counterscreen for compound interference against the NCATS DSHEA and TCM libraries (AID 1919978); conditions: firefly luciferase detection reagent interference, luminescence
# Procedure, shortened: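 Read-out is luminescence after 30 min at RT with luciferin detection reagent. Before that, compounds (19.5 nM to 39.8 uM final) sat 15 min at RT with 1 uM D-luciferin or 100 mM potassium phosphate buffer. PTC124 served as intraplate control.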
# [21] = Dual reporter qHTS for agonist of Pregnane X Receptor (hPXR) against the NCATS DSHEA and TCM libraries: Fluorescence readout (AID 1920058)
# Procedure, shortened: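 In this qHTS counter-read, reporter-bearing HepG2 cells in charcoal-stripped serum received substances for approximately 24 h before viability was assessed fluorometrically with CellTiter-Fluor.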
# [22] = molecular target: Nuclear receptor subfamily 1 group I member 2 (Homo sapiens) (UniProt O75469); assay: Dual reporter qHTS for agonist of Pregnane X Receptor (hPXR) against the NCATS DSHEA and TCM libraries: Luminescence readout (AID 1920059)
# Procedure, shortened: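 hPXR-Luc HepG2 cells, 2000/well in 5% charcoal-stripped FBS medium, attached 5 h, then exposed 24 h at 37C to compounds. Viability by CellTiter-Fluor, then luciferase luminescence with ONE-Glo.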
# [23] = molecular target: Nuclear receptor subfamily 1 group I member 2 (Homo sapiens) (UniProt O75469); assay: Dual reporter qHTS for antagonist of Pregnane X Receptor (hPXR) against the NCATS DSHEA and TCM libraries: Luminescence Readout (AID 1920060)
# Procedure, shortened: (§1)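 Rifampicin-stimulated (2 uM final) hPXR-luciferase HepG2 cells were treated for 24 h with DSNP/TCM substances. Viability came from CellTiter-Fluor fluorescence, reporter activity from ONE-Glo luminescence.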
# [24] = Dual reporter qHTS for antagonist of Pregnane X Receptor (hPXR) against the NCATS DSHEA and TCM libraries: Fluorescence Readout (AID 1920061)
# Procedure, shortened: as §1
# [25] = molecular target: Cytochrome P450 3A4 (Homo sapiens) (UniProt P08684); assay: qHTS for inhibitors of CYP3A4 against the NCATS DSHEA and TCM libraries (AID 1919971); also: potency is read from the fitted curve at half-maximal effect
# Procedure, shortened: (§2)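 Isoform-specific enzyme and substrate levels; enzyme-free wells as background. Reaction: 1x NADPH regenerating system, 30-45 min, room temperature, shielded from light; luminescent detection reagent added, 30 min.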
# [26] = molecular target: Lysosomal acid glucosylceramidase (Homo sapiens) (UniProt P04062); assay: Glucocerebrosidase-p2 (AID 348; in the data active = potency below about 10 µM; also: potency is read from the fitted curve at half-maximal effect); conditions: purified GBA, blue fluorogenic substrate, 40 min
# Procedure, shortened: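 Normal human glucocerebrosidase (0.2 nM) with blue fluorogenic substrate (80 uM final) in citrate/phosphate pH 5.9 with 10mM sodium taurocholate, 0.01% tween-20; 40 min RT, NaOH/glycine stop; fluorescence Ex 365/Em 440; AC50 from a titration from 0.6 nM upwards.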
# [27] = molecular target: Cytochrome P450 2C9 (Homo sapiens) (UniProt P11712); assay: qHTS for inhibitors of CYP2C9 against the NCATS DSHEA and TCM libraries (AID 1919973);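 also: luminogenic pro-luciferin CYP2C9 substrate turned into luciferin with NADPH regeneration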
# Procedure, shortened: as §2
# [28] = molecular target: Cytochrome P450 2C19 (Homo sapiens) (UniProt P33261); assay: qHTS for inhibitors of CYP2C19 against the NCATS DSHEA and TCM libraries (AID 1919974);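 also: luminescence from luciferin released by CYP2C19 oxidation of a pro-luciferin substrate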
# Procedure, shortened: as §2
# [29] = molecular target: Cytochrome P450 1A2 (Homo sapiens) (UniProt P05177); assay: qHTS for inhibitors of CYPIA2 against the NCATS DSHEA and TCM libraries (AID 1919976);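 also: light from luciferin formed by CYP1A2 from a pro-luciferin substrate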
# Procedure, shortened: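 Furafylline served as the plate control. Compounds met CYP1A2 and pro-luciferin substrate 15 min before NADPH regeneration solution (1x) was added; after 30-45 min at RT, P450-Glo reagent was added for 30 min and luminescence was measured.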
# Cytochrome P450 2D6 (Homo sapiens), sequence (P10635 whole entry, looked up): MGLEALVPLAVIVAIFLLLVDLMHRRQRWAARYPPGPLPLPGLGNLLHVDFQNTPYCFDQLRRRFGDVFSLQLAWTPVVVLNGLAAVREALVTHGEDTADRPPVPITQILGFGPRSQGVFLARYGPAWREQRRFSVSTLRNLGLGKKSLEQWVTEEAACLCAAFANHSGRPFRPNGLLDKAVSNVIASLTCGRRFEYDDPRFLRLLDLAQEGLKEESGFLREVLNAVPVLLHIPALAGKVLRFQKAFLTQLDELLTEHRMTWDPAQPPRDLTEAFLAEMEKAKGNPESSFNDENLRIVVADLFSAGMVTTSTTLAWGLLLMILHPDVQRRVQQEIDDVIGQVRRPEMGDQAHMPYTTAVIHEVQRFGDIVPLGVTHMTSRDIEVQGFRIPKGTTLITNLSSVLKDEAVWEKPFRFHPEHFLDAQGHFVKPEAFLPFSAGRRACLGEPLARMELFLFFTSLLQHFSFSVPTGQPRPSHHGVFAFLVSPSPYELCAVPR
# Glucocorticoid receptor (Homo sapiens), sequence (P04150 whole entry, looked up, the tested form may be a part): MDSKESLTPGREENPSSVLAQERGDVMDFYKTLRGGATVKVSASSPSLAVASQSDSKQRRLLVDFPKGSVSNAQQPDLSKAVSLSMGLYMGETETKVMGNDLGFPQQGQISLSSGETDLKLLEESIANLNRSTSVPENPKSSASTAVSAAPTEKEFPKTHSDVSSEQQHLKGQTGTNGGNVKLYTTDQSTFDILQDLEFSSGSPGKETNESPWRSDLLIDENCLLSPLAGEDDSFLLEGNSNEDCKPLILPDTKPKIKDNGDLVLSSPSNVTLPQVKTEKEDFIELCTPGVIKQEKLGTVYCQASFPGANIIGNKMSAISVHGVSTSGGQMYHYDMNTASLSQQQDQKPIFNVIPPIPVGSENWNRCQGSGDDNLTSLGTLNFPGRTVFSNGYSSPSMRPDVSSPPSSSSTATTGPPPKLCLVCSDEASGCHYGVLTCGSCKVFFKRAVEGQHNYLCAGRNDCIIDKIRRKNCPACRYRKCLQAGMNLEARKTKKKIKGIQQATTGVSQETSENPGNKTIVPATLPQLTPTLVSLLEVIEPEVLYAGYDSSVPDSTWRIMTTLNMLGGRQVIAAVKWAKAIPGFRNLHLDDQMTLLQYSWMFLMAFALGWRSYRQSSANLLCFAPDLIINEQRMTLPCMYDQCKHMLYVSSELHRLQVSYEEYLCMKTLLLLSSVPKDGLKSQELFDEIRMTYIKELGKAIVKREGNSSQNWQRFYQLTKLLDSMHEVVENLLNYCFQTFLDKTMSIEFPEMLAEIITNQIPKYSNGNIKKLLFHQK
# Nuclear receptor subfamily 1 group I member 2 (Homo sapiens), sequence (O75469 whole entry, looked up): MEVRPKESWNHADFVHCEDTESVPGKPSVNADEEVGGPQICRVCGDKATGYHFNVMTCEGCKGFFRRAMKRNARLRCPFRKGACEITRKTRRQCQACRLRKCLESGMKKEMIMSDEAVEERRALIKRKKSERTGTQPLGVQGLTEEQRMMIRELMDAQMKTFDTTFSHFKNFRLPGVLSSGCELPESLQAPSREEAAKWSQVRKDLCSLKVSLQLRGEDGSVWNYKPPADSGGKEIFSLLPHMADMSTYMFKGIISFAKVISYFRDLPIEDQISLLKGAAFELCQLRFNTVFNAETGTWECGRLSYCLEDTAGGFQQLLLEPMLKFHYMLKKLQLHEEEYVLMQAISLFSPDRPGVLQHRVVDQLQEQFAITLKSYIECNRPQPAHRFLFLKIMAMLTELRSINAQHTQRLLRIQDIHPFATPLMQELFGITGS
# Cytochrome P450 2C19 (Homo sapiens), sequence (P33261 whole entry, looked up): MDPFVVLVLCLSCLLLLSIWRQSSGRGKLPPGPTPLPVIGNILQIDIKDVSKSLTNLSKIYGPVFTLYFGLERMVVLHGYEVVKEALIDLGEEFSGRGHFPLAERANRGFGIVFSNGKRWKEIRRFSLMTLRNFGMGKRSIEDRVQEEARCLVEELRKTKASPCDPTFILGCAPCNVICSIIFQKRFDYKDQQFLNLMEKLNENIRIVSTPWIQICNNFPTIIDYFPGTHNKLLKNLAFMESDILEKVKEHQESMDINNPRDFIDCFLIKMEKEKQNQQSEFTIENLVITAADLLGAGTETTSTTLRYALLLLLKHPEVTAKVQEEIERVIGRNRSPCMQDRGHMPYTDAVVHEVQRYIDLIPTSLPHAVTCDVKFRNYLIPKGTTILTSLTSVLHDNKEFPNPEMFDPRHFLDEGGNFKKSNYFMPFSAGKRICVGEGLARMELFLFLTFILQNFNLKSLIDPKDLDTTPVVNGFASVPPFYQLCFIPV
# Cytochrome P450 3A4 (Homo sapiens), sequence (P08684 whole entry, looked up, canonical isoform): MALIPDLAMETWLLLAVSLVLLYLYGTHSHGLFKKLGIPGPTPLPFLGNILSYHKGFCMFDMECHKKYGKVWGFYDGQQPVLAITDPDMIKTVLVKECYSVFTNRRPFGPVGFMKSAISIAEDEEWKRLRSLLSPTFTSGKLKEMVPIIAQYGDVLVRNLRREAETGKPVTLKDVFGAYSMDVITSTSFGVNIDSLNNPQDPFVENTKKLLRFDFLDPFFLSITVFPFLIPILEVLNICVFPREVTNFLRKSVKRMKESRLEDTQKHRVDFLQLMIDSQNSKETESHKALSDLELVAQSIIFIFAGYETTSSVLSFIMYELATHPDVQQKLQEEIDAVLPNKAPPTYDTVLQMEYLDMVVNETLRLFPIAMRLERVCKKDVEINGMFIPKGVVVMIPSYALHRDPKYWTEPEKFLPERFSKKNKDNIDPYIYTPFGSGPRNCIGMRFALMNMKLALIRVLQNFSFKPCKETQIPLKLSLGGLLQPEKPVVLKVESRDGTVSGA
# Nuclear receptor subfamily 1 group I member 3 (Homo sapiens), sequence (Q14994 whole entry, looked up): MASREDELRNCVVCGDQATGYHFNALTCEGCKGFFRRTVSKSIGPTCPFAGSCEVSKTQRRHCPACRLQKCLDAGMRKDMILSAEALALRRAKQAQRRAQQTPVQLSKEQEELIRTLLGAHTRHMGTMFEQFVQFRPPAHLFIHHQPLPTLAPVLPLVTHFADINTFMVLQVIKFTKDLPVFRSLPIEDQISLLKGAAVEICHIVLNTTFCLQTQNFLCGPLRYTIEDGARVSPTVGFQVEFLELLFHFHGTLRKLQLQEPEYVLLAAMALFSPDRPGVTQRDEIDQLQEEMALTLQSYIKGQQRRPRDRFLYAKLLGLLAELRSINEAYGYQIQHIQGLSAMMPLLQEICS
# Dual specificity protein kinase CLK4 (Homo sapiens), sequence (Q9HAZ1 whole entry, looked up): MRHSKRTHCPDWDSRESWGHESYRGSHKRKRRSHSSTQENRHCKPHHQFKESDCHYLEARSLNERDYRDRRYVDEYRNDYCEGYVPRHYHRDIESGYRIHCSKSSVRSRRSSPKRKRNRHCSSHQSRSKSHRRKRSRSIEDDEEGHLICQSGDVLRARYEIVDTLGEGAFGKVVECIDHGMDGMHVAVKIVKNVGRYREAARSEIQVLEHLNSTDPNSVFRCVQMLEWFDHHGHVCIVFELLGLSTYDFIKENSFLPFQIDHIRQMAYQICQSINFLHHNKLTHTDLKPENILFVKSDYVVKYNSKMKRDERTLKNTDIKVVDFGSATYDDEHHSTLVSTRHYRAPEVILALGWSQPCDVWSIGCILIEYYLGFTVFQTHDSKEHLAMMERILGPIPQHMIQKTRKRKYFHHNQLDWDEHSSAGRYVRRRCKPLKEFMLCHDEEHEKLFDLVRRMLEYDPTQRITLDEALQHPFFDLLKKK
# Cytochrome P450 1A2 (Homo sapiens), sequence (P05177 whole entry, looked up): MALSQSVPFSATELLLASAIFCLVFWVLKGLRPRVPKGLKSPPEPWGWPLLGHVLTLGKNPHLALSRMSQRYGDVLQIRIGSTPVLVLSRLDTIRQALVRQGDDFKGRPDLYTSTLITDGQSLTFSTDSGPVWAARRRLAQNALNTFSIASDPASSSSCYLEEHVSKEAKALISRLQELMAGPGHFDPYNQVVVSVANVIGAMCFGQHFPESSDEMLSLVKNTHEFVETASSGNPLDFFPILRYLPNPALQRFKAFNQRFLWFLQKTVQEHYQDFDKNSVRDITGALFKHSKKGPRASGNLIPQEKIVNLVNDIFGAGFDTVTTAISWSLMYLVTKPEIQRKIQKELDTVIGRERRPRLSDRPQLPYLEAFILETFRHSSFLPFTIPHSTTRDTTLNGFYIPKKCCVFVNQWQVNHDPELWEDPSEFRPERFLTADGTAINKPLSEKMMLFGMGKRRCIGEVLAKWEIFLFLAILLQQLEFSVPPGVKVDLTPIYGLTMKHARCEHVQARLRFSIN
# Ubiquitin carboxyl-terminal hydrolase 1 (Homo sapiens), sequence (O94782 whole entry, looked up): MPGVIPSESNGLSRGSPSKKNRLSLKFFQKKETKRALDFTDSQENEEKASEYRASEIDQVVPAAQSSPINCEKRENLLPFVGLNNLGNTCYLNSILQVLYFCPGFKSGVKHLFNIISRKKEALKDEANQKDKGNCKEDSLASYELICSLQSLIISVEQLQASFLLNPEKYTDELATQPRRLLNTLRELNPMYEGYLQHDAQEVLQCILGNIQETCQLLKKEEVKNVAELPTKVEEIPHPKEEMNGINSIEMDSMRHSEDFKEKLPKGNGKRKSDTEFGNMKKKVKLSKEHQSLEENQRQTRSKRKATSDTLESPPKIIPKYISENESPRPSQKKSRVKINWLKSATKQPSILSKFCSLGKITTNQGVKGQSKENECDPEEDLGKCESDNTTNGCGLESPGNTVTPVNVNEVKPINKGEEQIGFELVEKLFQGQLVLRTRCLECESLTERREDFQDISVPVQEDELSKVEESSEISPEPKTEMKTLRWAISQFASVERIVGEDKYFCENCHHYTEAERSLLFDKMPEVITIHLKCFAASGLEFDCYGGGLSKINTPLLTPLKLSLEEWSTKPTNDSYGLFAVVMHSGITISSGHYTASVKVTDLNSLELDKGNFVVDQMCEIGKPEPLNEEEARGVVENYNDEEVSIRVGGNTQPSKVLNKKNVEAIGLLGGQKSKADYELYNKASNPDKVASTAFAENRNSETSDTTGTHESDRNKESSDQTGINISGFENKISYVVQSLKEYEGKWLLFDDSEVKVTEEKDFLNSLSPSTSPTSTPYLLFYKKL
structure (smiles),measurement,setting,value
CN(C)c1ccc(-c2cncnc2NCCc2cnc[nH]2)cc1,"activity change, negative = inhibition",[1],-28.6%
same,Potency,[2],1.26 µM (active)
same,"activity change, negative = inhibition",[3],-15.1%
same,outcome,[4],inactive
same,Potency,[5],> 46 µM
same,Potency,[6],> 46 µM
same,Potency,[7],inactive
same,Potency,[8],inactive
same,outcome,[9],inactive
same,Potency,[10],5.01 µM (active)
same,Potency,[11],0.0794 µM (active)
same,Potency,[12],inactive
same,Potency,[13],inactive
C[C@@H]1CC[C@]2(C)CC[C@]3(C)C(=CC(=O)C4[C@@]5(C)CC[C@@H](O)[C@](C)(C(=O)O)C5CC[C@]43C)C2[C@H]1C (stereo not given in full),outcome,[14],inactive
same,outcome,[15],inactive
same,Potency,[16],inactive
same,outcome,[17],inactive
same,Potency,[18],inactive
same,outcome,[19],inactive
same,max response,[20],2.52%
same,outcome,[21],inactive
same,Potency,[22],inactive
same,outcome,[23],inactive
same,outcome,[24],inactive
CCCCCCCCC/C=C/C(=O)CCc1ccc(O)c(OC)c1,outcome,[14],inactive
same,outcome,[15],inactive
same,outcome,[17],inactive
same,Potency,[25],15.8 µM (active)
same,outcome,[19],inactive
same,max response,[20],4.66%
same,outcome,[21],inactive
same,outcome,[23],inactive
same,outcome,[24],inactive
COc1ccccc1CNc1nc(-c2cccc(NS(C)(=O)=O)c2)nc2ccccc12,Potency,[26],> 11.4 µM
same,"activity change, negative = inhibition",[1],-13.2%
same,outcome,[4],inactive
same,Potency,[5],> 46 µM
same,Potency,[6],> 46 µM
same,Potency,[7],inactive
same,Potency,[12],inactive
same,Potency,[13],inactive
CCCCCCCC/C=C\CCCCCCCCCCCCCC(=O)O,outcome,[14],inactive
same,outcome,[15],inactive
same,Potency,[16],inactive
same,outcome,[17],inactive
same,Potency,[18],inactive
same,Potency,[27],inactive
same,Potency,[28],inactive
same,outcome,[19],inactive
same,Potency,[29],inactive
same,max response,[20],-2.19%
same,outcome,[21],inactive
same,Potency,[22],inactive
same,outcome,[23],inactive
same,outcome,[24],inactive
